Laboratory results: PubChem BioAssay (NCATS)
Records with an inconclusive call do not appear. Calls of active or inactive are those of the source. Unless noted, calls follow the shape of the dose curve; as a rule, active = well fitted curve in the direction sought with a large enough effect; inconclusive = small, poorly fitted or top-dose-only effect, or another doubt; inactive = no such curve, though single readings can be large; an effect the other way counts as inactive or inconclusive.

Experiments:
[1] = Cell Viability - HepG2 (AID 433; calls by dose curve;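 also: potency is read from the fitted curve at half-maximal effect; cells exposed to compound for 40 hours; potency for ATP loss meaning cytotoxicity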); details: qHTS
Method in brief: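 ATP luminescence (CellTiter-Glo) after 40 h compound exposure, 37 °C, HepG2, 1500 cells/well, complete medium. Normalized: DMSO = basal, 100 uM tamoxifen = 100% inhibition. AC50 via standard Hill equation.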

[2] = Cell Viability - N2a (AID 540); details: N2a mouse neuroblastoma cell viability; activity change, negative = cytotoxicity: at 92.2 µM (top of the series);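 also: plate controls were DMSO alone for no effect and tamoxifen control for full effect; nearly all actives have a fitted effect of over 45% in size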
Method in brief: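 CellTiter-Glo ATP luminescence, read 20 min after reagent at room temperature, reported viability following 40 h compound treatment at 37 °C. N2a mouse neuroblastoma cells seeded 1500/well; Hill equation gave AC50.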

[3] = Cellular Toxicity (caspase-3) Jurkat (AID 655); details: Jurkat caspase-3 activation, luminescence; caspase-3 activation: at 92.2 µM (top of the series), DMSO = 0%, tamoxifen = 100%;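 also: cells exposed to compound for 16 h at 37 °C before reading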
Method in brief: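 Luminescent caspase-3/7 readout (aminoluciferin substrate cleavage) in human T-cell leukemia Jurkat cells after 16 hr compound exposure. Concentration-response normalized to DMSO and 100 uM tamoxifen; AC50 by standard Hill equation.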

[4] = Cellular Toxicity (caspase-3) BJ (AID 658); details: BJ fibroblasts, luminescence, normalized: DMSO 0%, staurosporine 100%; series mostly up to 91.7 µM;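 also: 0% = DMSO basal and 100% = 10 µM staurosporine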
Method in brief: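 qHTS, BJ fibroblasts, 1000 cells/well; 5 hr preincubation, 16 hr compound, 37 °C; Caspase-Glo 3/7 reagent, 1 hr RT; luminescence. DMSO = 0%, 10 uM staurosporine = 100%. Hill-equation AC50.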

[5] = MultiTox-Fluor Cytotoxicity Assay - LYMP1-002 - Live Cells (AID 955); details: LYMP1-002 lymphoblastoid live-cell protease fluorescence viability; series mostly up to 46.1 µM; also: % is scaled to controls: 0 for no effect and ±100 for the full control effect
Method in brief: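 After 16 h compound exposure at 37 C, live LYMP1-002 lymphoblastoid cells (2500/well) were quantified by cleavage of cell-permeant GF-AFC substrate, read at 405/510 nm after 60 min. Concentration-response fitted with Hill equation for AC50.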

[6] = Cell Viability - LYMP2-004 (AID 966); details: LYMP2-004 lymphoblastoid cell viability, qHTS; series mostly up to 92.2 µM;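 also: plate controls were DMSO only for no effect and tetraoctylammonium bromide control for full effect; nearly all actives have a fitted effect of over 65% in size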
Method in brief: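 AC50 values come from Hill modelling of concentration-dependent loss of intracellular ATP, measured by CellTiter-Glo luminescence. Human LYMP2-004 lymphoblastoid cells (2500/well) were exposed to compound for 24 h at 37 C.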

[7] = Cell Viability - LYMP2-011 (AID 969); details: LYMP2-011 lymphoblastoid cells viability; series mostly up to 92.2 µM;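 also: 0% = DMSO only and full inhibition = 92 µM tetraoctylammonium bromide; nearly all actives have a fitted effect of over 60% in size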
Method in brief: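 Cytotoxicity qHTS with ATP content as read-out: lymphoblastoid cells (2500/well) exposed to compound for 24 h at 37 C, then luciferase luminescence measured. Concentration-response data fitted with the standard Hill equation to give AC50.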

[8] = Cell Viability - LYMP2-023 (AID 975); details: LYMP2-023 lymphoblastoid cell viability; series mostly up to 92.2 µM;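 also: cellular ATP measured by luciferase luminescence as viability proxy; plate controls were DMSO only for no effect and 92 µM tetraoctylammonium bromide control for full effect; nearly all actives have a fitted effect of over 55% in size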
Method in brief: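 Intracellular ATP, read by CellTiter-Glo luminescence, reports viability after 24 hr compound exposure at 37 C. 2500 lymphoblastoid cells/well (LYMP2-023) seeded 5 hr beforehand; Hill fits give AC50; positive control tetraoctylammonium bromide.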

[9] = Cell Viability - LYMP2-025 (AID 976); details: LYMP2-025 lymphoblastoid cell viability; series mostly up to 92.2 µM;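 also: plate controls were DMSO only for no effect and tetraoctylammonium bromide control for full effect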
Method in brief: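 Cytotoxicity read as loss of intracellular ATP (luciferase luminescence) after 24 h compound treatment at 37 C. Uses LYMP2-025 lymphoblastoid cells in 1536-well format; Hill-equation modelling gives AC50; tetraoctylammonium bromide as positive control.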

[10] = Cell Viability - LYMP2-002 (AID 977); details: LYMP2-002 lymphoblastoid cell viability, qHTS; series mostly up to 92.2 µM;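 also: plate controls were DMSO only for no effect and 92 µM tetraoctylammonium bromide for full effect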
Method in brief: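 Human lymphoblastoid cells, 2500/well, complete medium; 5 h 37 C settle; compound 24 h 37 C; CellTiter-Glo, 30 min RT; luminescence. Decrease in ATP = cytotoxicity; AC50 via Hill equation.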

[11] = Cell Viability - LYMP2-012 (AID 982); details: LYMP2-012 lymphoblastoid cell viability qHTS; series mostly up to 92.2 µM;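 also: cellular ATP by luciferase luminescence where a drop means cytotoxicity; cells exposed to compound for one day before reading; 0% = DMSO only and full loss = 92 µM tetraoctylammonium bromide; nearly all actives have a fitted effect of over 55% in size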
[12] = Cell Viability - LYMP2-014 (AID 983); details: LYMP2-014 lymphoblastoid cells, viability qHTS; series mostly up to 92.2 µM;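 also: plate controls were DMSO only for no effect and 92 µM tetraoctylammonium bromide for full effect; nearly all actives have a fitted effect of over 50% in size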
Method in brief: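 Intracellular ATP loss, read by luciferase luminescence, measures acute cytotoxicity after 24 h compound exposure of lymphoblastoid LYMP2-014 cells (2500/well, 37 C). Concentration-response data fitted to the Hill equation for AC50.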

[13] = Cell Viability - LYMP2-016 (AID 984); details: LYMP2-016 lymphoblastoid cell viability, qHTS; series mostly up to 92.2 µM; also: % is scaled to controls: 0 for no effect and ±100 for the full control effect; nearly all actives have a fitted effect of over 55% in size
Method in brief: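 qHTS, 1536-well: 2500 LYMP2-016 cells/well, 5 hr 37 C, compound added, 24 hr 37 C, CellTiter-Glo 30 min RT, luminescence. Tetraoctylammonium bromide positive control. AC50 via Hill fit.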

[14] = Cell Viability - LYMP2-020 (AID 986); details: series mostly up to 92.2 µM;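 also: plate controls were DMSO only for no effect and tetraoctylammonium bromide at 92 µM for full effect; nearly all actives have a fitted effect of over 55% in size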
Method in brief: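 Cytotoxicity in qHTS format: luminescent ATP readout from CellTiter-Glo after 24 h compound exposure at 37 C in complete medium. LYMP2-020 lymphoblastoid cells were seeded at 2500/well; concentration-response data fitted to the Hill equation for AC50.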

[15] = Cell Viability - LYMP2-022 (AID 987); details: LYMP2-022 lymphoblastoid cell viability; series mostly up to 92.2 µM
Method in brief: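 Cytotoxicity read as decreased cellular ATP (CellTiter-Glo luminescence, 30 min room temperature) after 24 hours compound exposure of 2500 lymphoblastoid LYMP2-022 cells/well at 37 C. Concentration-response data fitted with standard Hill equation for AC50.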

[16] = target: Vitamin D3 receptor (Homo sapiens) (UniProt P11473); experiment: qHTS assay for small molecule agonists of vitamin D receptor signaling (AID 588543; calls by dose curve;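 also: 0% = DMSO basal and 100% = reference agonist control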); details: HEK293T VDR-UAS-bla, beta-lactamase ratio, 16 h; series mostly up to 76.8 µM
Vitamin D3 receptor (Homo sapiens), sequence (P11473 whole entry, looked up): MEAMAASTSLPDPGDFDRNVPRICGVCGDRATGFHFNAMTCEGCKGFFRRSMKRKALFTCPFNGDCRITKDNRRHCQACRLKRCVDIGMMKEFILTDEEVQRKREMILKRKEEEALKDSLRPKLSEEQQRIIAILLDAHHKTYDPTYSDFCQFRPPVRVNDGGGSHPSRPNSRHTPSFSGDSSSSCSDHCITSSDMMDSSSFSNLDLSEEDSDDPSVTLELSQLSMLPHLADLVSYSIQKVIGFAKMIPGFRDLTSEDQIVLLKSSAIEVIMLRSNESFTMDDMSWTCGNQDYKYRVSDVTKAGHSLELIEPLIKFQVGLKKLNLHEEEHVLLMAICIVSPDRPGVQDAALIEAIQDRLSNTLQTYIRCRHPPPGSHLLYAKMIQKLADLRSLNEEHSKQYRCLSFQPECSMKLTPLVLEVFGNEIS
Method in brief: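 β-lactamase reporter, VDR-UAS-bla HEK293T, agonist mode. Cells plated 5 h at 37 °C, compound titration 16 h at 37 °C, CCF4 dye 2 h RT, ratio 460/530 nm. Hill fit → EC50, efficacy vs 50 nM 1α,25-(OH)2D3.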

[17] = qHTS assay for small molecule activators of the p53 signaling pathway (AID 651743; active = well fitted activation curve with a large enough effect in the signal ratio, not every such curve was filed as active; the % refers to the signal ratio; also: % of control where 0% means no effect); details: HCT-116 p53RE-bla, beta-lactamase FRET ratio, 16 h; activation: hits give high values
Method in brief: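 Following 16 hours of compound exposure at 37 C, HCT-116 cells bearing the p53RE-bla reporter were loaded with LiveBLAzer B/G FRET substrate for 2 hours at room temperature and fluorescence intensity was recorded.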

[18] = qHTS assay for cell viability of HEK293 cells (AID 743288); details: ATP luminescence (CellTiter-Glo), 18 h, hits give low values; also: % is scaled to controls: 0 for no effect and ±100 for the full control effect; nearly all actives have a fitted effect of over 50% in size
Method in brief: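 ATP luminescence (CellTiter-Glo) reports metabolically competent cell number after parental HEK293 cells, 2,000/well, were treated with DMSO-dissolved compounds for 18 h at 37 C; reagent incubation 30 min, room temperature.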

[19] = target: Retinoic acid receptor RXR-alpha (Homo sapiens) (UniProt P19793); experiment: qHTS assay for small molecule antagonists of retinoid X receptor alpha signaling (AID 588546; active = well fitted inhibition curve with a large enough effect in the signal ratio, with a control signal flat, not every such curve was filed as active; the % refers to the signal ratio;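 also: cells stimulated with 9-cis-retinoic acid as agonist; % is scaled to controls: 0 for no effect and ±100 for the full control effect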); details: HEK293T RXRa-UAS-bla, beta-lactamase ratio, antagonist mode
Retinoic acid receptor RXR-alpha (Homo sapiens), sequence (P19793 whole entry, looked up): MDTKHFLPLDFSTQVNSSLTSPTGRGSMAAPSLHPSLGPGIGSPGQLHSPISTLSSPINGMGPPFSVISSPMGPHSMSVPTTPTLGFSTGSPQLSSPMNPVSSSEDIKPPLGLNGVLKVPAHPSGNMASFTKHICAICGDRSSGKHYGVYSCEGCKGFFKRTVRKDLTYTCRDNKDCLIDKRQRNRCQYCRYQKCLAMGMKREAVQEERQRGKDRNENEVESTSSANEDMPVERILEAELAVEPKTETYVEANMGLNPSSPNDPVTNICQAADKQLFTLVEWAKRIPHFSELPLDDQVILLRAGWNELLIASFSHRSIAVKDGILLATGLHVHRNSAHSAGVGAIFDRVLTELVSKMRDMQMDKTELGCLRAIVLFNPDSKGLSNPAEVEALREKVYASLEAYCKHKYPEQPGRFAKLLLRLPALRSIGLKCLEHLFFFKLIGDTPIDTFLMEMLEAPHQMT
Method in brief: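 Beta-lactamase reporter inhibition, read as CCF4 fluorescence ratio (ex 405, em 460/530 nm) after 2 h at RT. HEK293T UAS-bla cells, 2500/well, were stimulated with 9-cis-RA at 500 or 100 nM final alongside test compound for 18 h at 37 C.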

[20] = target: Voltage-gated inwardly rectifying potassium channel KCNH2 (Homo sapiens) (UniProt Q12809); experiment: qHTS Assay for Small Molecule Inhibitors of the Human hERG Channel Activity (AID 588834); details: U2OS BacMam hERG, FluxOR thallium flux fluorescence; series mostly up to 92.2 µM;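 also: top concentration of the series differs between compounds; % is scaled to controls: 0 for no effect and ±100 for the full control effect; lower thallium flux fluorescence means stronger hERG block; nearly all actives have a fitted effect of over 50% in size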
Voltage-gated inwardly rectifying potassium channel KCNH2 (Homo sapiens), sequence (Q12809 whole entry, looked up): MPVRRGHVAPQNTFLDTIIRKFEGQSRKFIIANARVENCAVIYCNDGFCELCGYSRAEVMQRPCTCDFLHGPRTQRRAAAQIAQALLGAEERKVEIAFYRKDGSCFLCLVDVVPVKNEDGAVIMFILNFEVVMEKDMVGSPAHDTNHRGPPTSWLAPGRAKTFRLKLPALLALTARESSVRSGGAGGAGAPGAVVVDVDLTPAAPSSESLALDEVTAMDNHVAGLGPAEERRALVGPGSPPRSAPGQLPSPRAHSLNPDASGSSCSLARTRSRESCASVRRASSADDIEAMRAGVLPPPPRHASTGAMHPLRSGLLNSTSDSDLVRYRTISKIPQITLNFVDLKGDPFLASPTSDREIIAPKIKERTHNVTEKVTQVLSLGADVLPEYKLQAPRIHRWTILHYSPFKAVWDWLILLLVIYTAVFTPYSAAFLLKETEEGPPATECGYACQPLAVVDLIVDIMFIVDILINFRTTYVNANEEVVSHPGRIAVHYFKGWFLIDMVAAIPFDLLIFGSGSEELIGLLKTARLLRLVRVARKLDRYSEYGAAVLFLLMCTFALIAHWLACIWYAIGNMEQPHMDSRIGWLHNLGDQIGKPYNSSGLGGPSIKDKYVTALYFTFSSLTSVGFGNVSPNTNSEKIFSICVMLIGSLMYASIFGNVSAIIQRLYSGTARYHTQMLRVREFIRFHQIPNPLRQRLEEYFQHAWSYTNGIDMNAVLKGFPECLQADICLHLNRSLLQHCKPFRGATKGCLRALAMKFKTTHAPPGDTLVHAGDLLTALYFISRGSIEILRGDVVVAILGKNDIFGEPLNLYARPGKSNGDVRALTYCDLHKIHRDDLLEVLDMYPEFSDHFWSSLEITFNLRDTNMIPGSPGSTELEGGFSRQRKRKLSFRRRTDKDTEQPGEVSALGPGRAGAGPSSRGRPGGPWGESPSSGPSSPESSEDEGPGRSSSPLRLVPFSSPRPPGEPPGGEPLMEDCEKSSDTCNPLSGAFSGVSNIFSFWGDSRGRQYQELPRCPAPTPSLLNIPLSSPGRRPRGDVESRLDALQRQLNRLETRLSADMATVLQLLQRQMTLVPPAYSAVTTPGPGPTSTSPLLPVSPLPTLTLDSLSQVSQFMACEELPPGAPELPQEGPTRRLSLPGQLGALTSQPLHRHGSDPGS
Method in brief: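 Thallium-flux (FluxOR) read-out on FDSS: fluorescence read 10 s before and 2 min after stimulation buffer. hERG-BacMam-transduced U2OS cells, compound exposure about 10 min. AC50 by standard Hill equation.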

CCOP(=S)(OCC)Oc1nc(Cl)c(Cl)cc1Cl
inactive: Potency [1] > 92 µM | Potency [2] | caspase-3 activation [3] -1.27% | outcome [4] | outcome [5] | Potency [6] | Potency [7] | Potency [8] | Potency [9] | Potency [10] | Potency [11] | Potency [12] | Potency [13] | Potency [14] | Potency [15] | outcome [16] | activation [17] 2.38% [middle of 4 runs] | max response [18] -7.97% [middle of 4 runs]

O=Cc1ccc(Cl)cc1Cl
inactive: Potency [1] > 92 µM | caspase-3 activation [3] 8.63% | outcome [4] | Potency [6] | Potency [8] | Potency [9] | Potency [10] | Potency [14] | Potency [15] | outcome [16] | max response [19] 2.38% | Potency [20] | activation [17] -1.2% | max response [18] -8.13%

Clc1ccc(C(Cl)(Cl)Cl)c(Cl)c1
inactive: Potency [1] > 92 µM | Potency [2] | caspase-3 activation [3] -1.19% | outcome [4] | outcome [5] | Potency [7] | Potency [8] | Potency [9] | Potency [10] | Potency [11] | Potency [12] | Potency [13] | Potency [14] | Potency [15] | outcome [16] | max response [19] 8.02% | activation [17] -0.0334% | max response [18] -3.16%

Cc1ccc2c(C)cccc2c1
inactive: Potency [1] > 92 µM | Potency [2] | caspase-3 activation [3] -1.07% | outcome [4] | outcome [5] | Potency [6] | Potency [7] | Potency [8] | Potency [9] | Potency [11] | Potency [12] | Potency [13] | Potency [14] | Potency [15] | max response [19] 4.66% | activation [17] -0.174% | max response [18] 11.2%

COC(=O)Nc1cccc(OC(=O)Nc2cccc(C)c2)c1
inactive: Potency [1] > 92 µM | Potency [2] | caspase-3 activation [3] 1.17% | outcome [4] | Potency [6] | Potency [7] | Potency [8] | Potency [9] | Potency [10] | Potency [12] | Potency [13] | Potency [14] | Potency [15] | max response [19] 4.03% | Potency [20] | activation [17] -2.65% | max response [18] -7.47%

CC(Cl)CCl (stereo not given)
inactive: Potency [1] > 92 µM | Potency [2] | caspase-3 activation [3] 0.191% | outcome [4] | outcome [5] | Potency [6] | Potency [7] | Potency [8] | Potency [10] | Potency [11] | Potency [12] | Potency [13] | Potency [14] | outcome [16] | max response [19] -6.12% | Potency [20] | activation [17] 0.619% | max response [18] -4.06%

OCCOCCO
inactive: Potency [1] > 92 µM | Potency [2] | caspase-3 activation [3] -0.825% | outcome [4] | outcome [5] | Potency [6] | Potency [7] | Potency [8] | Potency [9] | Potency [10] | Potency [12] | Potency [13] | Potency [14] | Potency [15] | outcome [16] | max response [19] 1.12% | Potency [20] | max response [18] 1.68%
